# Laboratory results taken from PubChem BioAssay AID1159580 (chemical genetic matrix, 2015).
# Several values for one entry are separate records, joined by “and”; a condition that tells them apart may be missing. Identical values can stand only once. The whole screen tested about 5,500 compounds, of which about 2,000 (36%) were called active. About 18% were inconclusive and are not listed. Cut-off read from the data, not from the text of the source: active = normalized growth mostly below about 0.91 (no sharp cut-off); inconclusive = no clear call, values can overlap the other calls; inactive = mostly above about 0.92. This is one part of the list. More than one record can exist for a structure, and the calls need not agree.
# Experiment: chemical genetic growth profiling, strain panel (AID 1159580);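 note: tested at 20 µM; growth read once vehicle control cultures reached saturation at 30 °C; 1 = growth at the plate median or of vehicle wells; lower values mean less growth of the strain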
# Settings: S. cerevisiae deletion strains, growth OD
smiles,measurement,setting,value
CN(C)CCCN1c2ccccc2Sc2ccc(C(F)(F)F)cc21,normalized growth,"locus YJR066W, strain TOR1, stronger effect = lower value",0.981 (inactive)
same,normalized growth,"locus YJR075W, strain HOC1, stronger effect = lower value",1.01 (inactive)
same,normalized growth,"locus YKL009W, strain mrt4, stronger effect = lower value",0.944 (inactive)
same,normalized growth,"locus YKL068W, stronger effect = lower value",0.991 (inactive)
same,normalized growth,"locus YKL085W, strain MDH1 (second series), stronger effect = lower value",0.994 (inactive)
same,normalized growth,"locus YKL085W, strain MDH1, stronger effect = lower value",0.994 (inactive)
same,normalized growth,"locus YKL160W, strain elf1, stronger effect = lower value",0.997 (inactive)
same,normalized growth,"locus YKL190W, strain CNB1, stronger effect = lower value",0.995 (inactive)
same,normalized growth,"locus YKR001C, strain vps1, stronger effect = lower value",0.978 (inactive)
same,normalized growth,"locus YKR026C, strain gcn3, stronger effect = lower value",1.02 (inactive)
same,normalized growth,"locus YKR091W, strain srl3, stronger effect = lower value",1.02 (inactive)
same,normalized growth,"locus YLL001W, strain dnm1, stronger effect = lower value",1 (inactive)
same,normalized growth,"locus YLL026W, stronger effect = lower value",1 (inactive)
same,normalized growth,"locus YLL041C, strain sdh2, stronger effect = lower value",1.01 (inactive)
same,normalized growth,"locus YLR027C, strain aat2, stronger effect = lower value",0.992 (inactive)
same,normalized growth,"locus YLR039C, strain RIC1, stronger effect = lower value",0.901 (inactive)
same,normalized growth,"locus YLR058C, strain SHM2, stronger effect = lower value",0.977 (inactive)
same,normalized growth,"locus YLR102C, strain apc9, stronger effect = lower value",0.979 (inactive)
same,normalized growth,"locus YLR113W, strain HOG1, stronger effect = lower value",0.979 (inactive)
same,normalized growth,"locus YLR221C, strain rsa3, stronger effect = lower value",0.977 (inactive)
same,normalized growth,"locus YLR258W, strain gsy2, stronger effect = lower value",0.989 (inactive)
same,normalized growth,"locus YLR262C, strain YPT6 (second series), stronger effect = lower value",1.16 [resistant] (active)
same,normalized growth,"locus YLR262C, strain YPT6, stronger effect = lower value",0.87 (inactive)
same,normalized growth,"locus YLR268W, strain sec22, stronger effect = lower value",1.05 (inactive)
same,normalized growth,"locus YLR320W, strain mms22, stronger effect = lower value",1.06 (inactive)
same,normalized growth,"locus YLR330W, strain CHS5, stronger effect = lower value",0.989 (inactive)
same,normalized growth,"locus YLR342W, strain FKS1 (second series), stronger effect = lower value",1 (inactive)
same,normalized growth,"locus YLR342W, strain FKS1, stronger effect = lower value",1.02 (inactive)
same,normalized growth,"locus YLR357W, strain rsc2, stronger effect = lower value",1.02 (inactive)
same,normalized growth,"locus YLR370C, strain arc18, stronger effect = lower value",1 (inactive)
same,normalized growth,"locus YLR371W, strain rom2, stronger effect = lower value",0.955 (inactive)
same,normalized growth,"locus YLR384C, strain iki3, stronger effect = lower value",1.01 (inactive)
same,normalized growth,"locus YLR418C, strain cdc73, stronger effect = lower value",0.958 (inactive)
same,normalized growth,"locus YML016C, strain PPZ1, stronger effect = lower value",0.994 (inactive)
same,normalized growth,"locus YML032C, strain rad52, stronger effect = lower value",0.989 (inactive)
same,normalized growth,"locus YML120C, strain ndi1, stronger effect = lower value",0.97 (inactive)
same,normalized growth,"locus YML124C, strain tub3, stronger effect = lower value",0.976 (inactive)
same,normalized growth,"locus YMR058W, strain fet3, stronger effect = lower value",0.999 (inactive)
same,normalized growth,"locus YMR078C, strain ctf18, stronger effect = lower value",0.961 (inactive)
same,normalized growth,"locus YMR125W, strain sto1, stronger effect = lower value",0.992 (inactive)
same,normalized growth,"locus YMR129W, stronger effect = lower value",1.02 (inactive)
same,normalized growth,"locus YMR205C, strain PFK2, stronger effect = lower value",1.01 (inactive)
same,normalized growth,"locus YMR223W, strain ubp8, stronger effect = lower value",0.969 (inactive)
same,normalized growth,"locus YMR263W, strain SAP30, stronger effect = lower value",0.988 (inactive) and 0.998 (inactive)
same,normalized growth,"locus YMR307W, strain GAS1, stronger effect = lower value",1.05 (inactive) and 1.01 (inactive)
same,normalized growth,"locus YNL067W, strain RPL9B, stronger effect = lower value",1.01 (inactive)
same,normalized growth,"locus YNL071W, strain lat1, stronger effect = lower value",1.01 (inactive)
same,normalized growth,"locus YNL128W, strain TEP1, stronger effect = lower value",0.968 (inactive) and 1.11 [resistant] (active)
